Experimental data as given in PubChem BioAssay (Tox21).
Results filed as inconclusive are left out. Entries that show only a call come without a potency. Activity calls are given as the source filed them. The call rests on the fitted dose curve.

target: Acetylcholinesterase (Homo sapiens) (UniProt P22303); assay: Acetylcholinesterase (AChE) small molecule antagonists: fluorescence cell-based qHTS assay (AID 1347398); details: SH-SY5Y cells; Potency: AChE activity; outcome: AChE activity; series mostly up to 115 µM; further: nearly all actives have a fitted effect of over 50% in size
Sequence (P22303 whole entry, looked up): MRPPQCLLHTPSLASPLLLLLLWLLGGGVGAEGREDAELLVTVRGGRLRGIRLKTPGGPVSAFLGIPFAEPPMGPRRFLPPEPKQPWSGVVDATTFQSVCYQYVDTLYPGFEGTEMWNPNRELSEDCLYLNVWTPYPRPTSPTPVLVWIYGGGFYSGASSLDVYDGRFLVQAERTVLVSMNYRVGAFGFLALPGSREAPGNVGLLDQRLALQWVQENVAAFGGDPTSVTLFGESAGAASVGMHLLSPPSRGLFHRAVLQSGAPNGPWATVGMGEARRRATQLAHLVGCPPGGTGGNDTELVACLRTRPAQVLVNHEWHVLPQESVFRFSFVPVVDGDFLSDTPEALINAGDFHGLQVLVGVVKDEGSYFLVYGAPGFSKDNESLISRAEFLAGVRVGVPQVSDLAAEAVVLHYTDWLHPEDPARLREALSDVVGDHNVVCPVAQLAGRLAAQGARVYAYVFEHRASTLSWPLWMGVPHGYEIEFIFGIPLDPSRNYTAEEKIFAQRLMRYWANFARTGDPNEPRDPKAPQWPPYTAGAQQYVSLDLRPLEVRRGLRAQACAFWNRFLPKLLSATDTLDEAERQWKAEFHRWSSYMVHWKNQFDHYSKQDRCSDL
In short: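 Read-out is Thiolite Green fluorescence at Ex/Em = 490/520 nm, formed by reaction with thiocholine released when cellular AChE in SH-SY5Y cells hydrolyzes acetylthiocholine. Compounds were preincubated 30 min at 37 C before substrate.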

| SMILES | Potency |
| --- | --- |
| CCCCCCCC/C=C/CCCOC(C)=O | inactive |
| C=CC1CC2C=CC1C2 (stereo not given) | inactive |
| O=C(Cl)c1cccc([N+](=O)[O-])c1 | inactive |
| N=C(N=C(N)N)N1CCOCC1 | inactive |
| Cc1occc1C(=O)Nc1ccc(C(=O)N2CCC(F)(F)/C(=C\C(=O)N3CCC(N4CCCCC4)CC3)c3ccccc32)cc1 | inactive |
| CC(C)=CCC/C(C)=C\C#N | inactive |
| O=C(Cn1ccnc1[N+](=O)[O-])NCCO | inactive |
| C[C@H](CCC(=O)O)[C@H]1CC[C@H]2[C@@H]3[C@H](O)C[C@@H]4C[C@H](O)CC[C@]4(C)[C@H]3C[C@H](O)[C@]12C | inactive |
| C=CS(=O)(=O)O | inactive |
| Clc1ccnc(Cl)n1 | inactive |
| O=C(O)c1c2ccccc2cc2ccccc12 | inactive |
| CN(C)CCN(C)CCO | inactive |
| Nc1c(Br)cc([N+](=O)[O-])cc1Br | inactive |
| COc1ccnc(CS(=O)c2nc3ccc(OC(F)F)cc3[nH]2)c1OC (stereo not given) | inactive |
| CO[Si](OC)(c1ccccc1)c1ccccc1 | inactive |
| CCCCOCCOC(=O)c1cccnc1 | inactive |
| COc1ncnc(NS(=O)(=O)c2ccc(N)cc2)c1OC | inactive |
| COC(=O)CC#N | inactive |
| CCCC(=O)OCc1ccccc1 | inactive |
| C=C(C)C(=O)OCCCCCCCCCCOC(=O)C(=C)C | inactive |

| SMILES | Potency |
| --- | --- |
| Cc1cn[nH]c1 | inactive |
| CC(C)CCOCc1ccccc1 | inactive |
| CCOC(=O)c1cnc2c(cnn2CC)c1NN=C(C)C | inactive |
| CCOC(=S)SSC(=S)OCC | inactive |
| CCCCCCCCCC[N+](C)(C)[O-] | inactive |
| CN1[C@@H]2CC[C@H]1CC(NC(=O)n1c(=O)[nH]c3ccccc31)C2 (stereo not given in full) | inactive |
| COc1ccc(-c2cc(=S)ss2)cc1 | inactive |
| CCCCCCCCCC(=O)N(C)C | inactive |
| [Ca+2] | inactive |
| O=C1CC[C@@H](C(=O)O)N1 | inactive |
| CCCCCCCCCI | inactive |
| C=C1C[C@@]23CC[C@H]4[C@@](C)(CCC[C@@]4(C)C(=O)O[C@@H]4O[C@H](CO)[C@@H](O)[C@H](O)[C@H]4O)[C@@H]2CC[C@]1(O[C@@H]1O[C@H](CO)[C@@H](O)[C@H](O[C@@H]2O[C@H](CO)[C@@H](O)[C@H](O)[C@H]2O)[C@H]1O[C@@H]1O[C@H](CO)[C@@H](O)[C@H](O)[C@H]1O)C3 | inactive |
| C=Cc1ccc(S(=O)(=O)O)cc1 | inactive |
| Cc1ccc(C(C)OC(=O)C2(C)CCC(C(=O)O)C2(C)C)cc1 (stereo not given) | inactive |
| CC(=O)C1CCCCC1=O (stereo not given) | inactive |
| COc1ccc(OC)c(OC)c1 | inactive |
| COC(=O)CCSCCC(=O)OC | inactive |
| CC[C@@]1(O)C(=O)OCc2c1cc1n(c2=O)Cc2c-1nc1ccccc1c2/C=N/OC(C)(C)C | inactive |
| Cn1cc(C(=O)[C@@H]2CCc3nc[nH]c3C2)c2ccccc21 | inactive |
| C=C(C)CCCC | inactive |

target: Acetylcholinesterase (Homo sapiens) (UniProt P22303); assay: Acetylcholinesterase (AChE) small molecule antagonists: enzyme-based qHTS assay with human liver microsomes (AID 1347399); details: Potency: qHTS inhibition; outcome: qHTS inhibition; series mostly up to 115 µM; further: nearly all actives have a fitted effect of over 60% in size
In short: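 Recombinant human AChE (50 mU/mL in the enzyme mix) and human liver microsomes (0.25 mg/mL final) were preincubated with compound and NADPH (0.25 mg/mL final) for 30 min at 37 C. Acetylthiocholine/DTNB was then added; thiocholine was read colorimetrically after 10 min at room temperature.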

| SMILES | Potency |
| --- | --- |
| CCCCCCCC/C=C/CCCOC(C)=O | inactive |
| C=CC1CC2C=CC1C2 (stereo not given) | inactive |
| O=C(Cl)c1cccc([N+](=O)[O-])c1 | inactive |
| N=C(N=C(N)N)N1CCOCC1 | inactive |
| Cc1occc1C(=O)Nc1ccc(C(=O)N2CCC(F)(F)/C(=C\C(=O)N3CCC(N4CCCCC4)CC3)c3ccccc32)cc1 | inactive |
| CC(C)=CCC/C(C)=C\C#N | inactive |
| O=C(Cn1ccnc1[N+](=O)[O-])NCCO | inactive |
| C[C@H](CCC(=O)O)[C@H]1CC[C@H]2[C@@H]3[C@H](O)C[C@@H]4C[C@H](O)CC[C@]4(C)[C@H]3C[C@H](O)[C@]12C | inactive |
| C=CS(=O)(=O)O | inactive |
| Clc1ccnc(Cl)n1 | inactive |
| O=C(O)c1c2ccccc2cc2ccccc12 | inactive |
| CN(C)CCN(C)CCO | inactive |
| Nc1c(Br)cc([N+](=O)[O-])cc1Br | inactive |
| COc1ccnc(CS(=O)c2nc3ccc(OC(F)F)cc3[nH]2)c1OC (stereo not given) | inactive |
| CO[Si](OC)(c1ccccc1)c1ccccc1 | inactive |
| CCCCOCCOC(=O)c1cccnc1 | inactive |
| COc1ncnc(NS(=O)(=O)c2ccc(N)cc2)c1OC | inactive |
| COC(=O)CC#N | inactive |
| CCCC(=O)OCc1ccccc1 | inactive |
| C=C(C)C(=O)OCCCCCCCCCCOC(=O)C(=C)C | inactive |

| SMILES | Potency |
| --- | --- |
| Cc1cn[nH]c1 | inactive |
| CC(C)CCOCc1ccccc1 | inactive |
| CCOC(=O)c1cnc2c(cnn2CC)c1NN=C(C)C | inactive |
| CCOC(=S)SSC(=S)OCC | inactive |
| CCCCCCCCCC[N+](C)(C)[O-] | inactive |
| CN1[C@@H]2CC[C@H]1CC(NC(=O)n1c(=O)[nH]c3ccccc31)C2 (stereo not given in full) | inactive |
| COc1ccc(-c2cc(=S)ss2)cc1 | inactive |
| CCCCCCCCCC(=O)N(C)C | inactive |
| [Ca+2] | inactive |
| O=C1CC[C@@H](C(=O)O)N1 | inactive |
| CCCCCCCCCI | inactive |
| C=C1C[C@@]23CC[C@H]4[C@@](C)(CCC[C@@]4(C)C(=O)O[C@@H]4O[C@H](CO)[C@@H](O)[C@H](O)[C@H]4O)[C@@H]2CC[C@]1(O[C@@H]1O[C@H](CO)[C@@H](O)[C@H](O[C@@H]2O[C@H](CO)[C@@H](O)[C@H](O)[C@H]2O)[C@H]1O[C@@H]1O[C@H](CO)[C@@H](O)[C@H](O)[C@H]1O)C3 | inactive |
| C=Cc1ccc(S(=O)(=O)O)cc1 | inactive |
| Cc1ccc(C(C)OC(=O)C2(C)CCC(C(=O)O)C2(C)C)cc1 (stereo not given) | inactive |
| CC(=O)C1CCCCC1=O (stereo not given) | inactive |
| COc1ccc(OC)c(OC)c1 | inactive |
| COC(=O)CCSCCC(=O)OC | inactive |
| CC[C@@]1(O)C(=O)OCc2c1cc1n(c2=O)Cc2c-1nc1ccccc1c2/C=N/OC(C)(C)C | inactive |
| Cn1cc(C(=O)[C@@H]2CCc3nc[nH]c3C2)c2ccccc21 | inactive |
| C=C(C)CCCC | inactive |
